Data: the supplement of paper PMC12669032
Values joined by “and” are separate entries in the source; they are usually repeats but may differ in a detail not shown here. Equal entries are not always repeated. Unmarked numbers belong to inactive results.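 The calls were made as follows: active = AUC reduced over 20% with Padj below 0.05 in at least 2 of 3 replicates; inactive = otherwise.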

Legend:
Assay in all cases: growth AUC relative to DMSO control (median of replicates) (fraction); higher = more growth (less inhibition), active = hit call of the paper
Conditions in all cases: 20 µM; 24 h
[1] = tested on: Akkermansia muciniphila
Summary of the method: (§1)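 Area under the growth curve was normalised to the plate median of solvent-only wells, or to row and column medians on the industrial chemical plate. Growth curves came from anaerobic gut bacterial monocultures in mGAM at 37 °C, seeded at OD600 0.05 with 20 µM compound (1% DMSO), and read at OD600 hourly for 24 h with the minimum OD set to 0. The value is the median of three biological replicates grown on separate days.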

[2] = tested on: Bacteroides caccae
Summary of the method: as §1

[3] = tested on: Bacteroides clarus
Summary of the method: as §1

[4] = tested on: Bacteroides dorei
Summary of the method: as §1

[5] = tested on: Bacteroides stercoris
Summary of the method: as §1

[6] = tested on: Bacteroides thetaiotaomicron
Summary of the method: as §1

[7] = tested on: Bacteroides uniformis
Summary of the method: as §1

[8] = tested on: Bifidobacterium longum subsp. longum
Summary of the method: as §1

[9] = tested on: Clostridium difficile
Summary of the method: as §1

[10] = tested on: Collinsella aerofaciens
Summary of the method: as §1

## CCOP(=O)(N=C1SCC(C)S1)OCC (stereo unspecified)
[1]
  growth AUC: 0.979
[2]
  growth AUC: 0.995
[3]
  growth AUC: 0.966
[4]
  growth AUC: 1.03
[5]
  growth AUC: 0.983
[6]
  growth AUC: 1.01
[7]
  growth AUC: 1.03
[8]
  growth AUC: 1.03
[9]
  growth AUC: 0.977
[10]
  growth AUC: 1

## Nc1ncn[nH]1
[1]
  growth AUC: 0.877
[2]
  growth AUC: 1.04
[3]
  growth AUC: 1.01
[4]
  growth AUC: 1.02
[5]
  growth AUC: 0.931
[6]
  growth AUC: 1.01
[7]
  growth AUC: 0.997
[8]
  growth AUC: 1.02
[9]
  growth AUC: 1.01
[10]
  growth AUC: 0.995

## Clc1ccc(C2(Cn3cncn3)OCCO2)c(Cl)c1
[1]
  growth AUC: 1.03
[2]
  growth AUC: 0.932
[3]
  growth AUC: 0.984
[4]
  growth AUC: 0.934
[5]
  growth AUC: 0.815
[6]
  growth AUC: 0.916
[7]
  growth AUC: 0.985
[8]
  growth AUC: 1.01
[9]
  growth AUC: 0.956
[10]
  growth AUC: 0.913

## ClC1C(Cl)C(Cl)C(Cl)C(Cl)C1Cl (stereo unspecified)
[10]
  growth AUC: 1.02 and 1.01 and 1.03

## CCOC(=O)/C=C(C)/C=C/C[C@@H](C)CCCC(C)C
[1]
  growth AUC: 0.915
[2]
  growth AUC: 0.985
[3]
  growth AUC: 1.03
[4]
  growth AUC: 1.01
[5]
  growth AUC: 1.12
[6]
  growth AUC: 0.986
[7]
  growth AUC: 0.984
[8]
  growth AUC: 0.949
[9]
  growth AUC: 1.06
[10]
  growth AUC: 0.982

## O=[N+]([O-])NC1=NCOCN1Cc1cnc(Cl)s1
[1]
  growth AUC: 1.23
[2]
  growth AUC: 0.994
[3]
  growth AUC: 1.04
[4]
  growth AUC: 1.01
[5]
  growth AUC: 1.19
[6]
  growth AUC: 0.979
[7]
  growth AUC: 0.964
[8]
  growth AUC: 0.917
[9]
  growth AUC: 0.999
[10]
  growth AUC: 0.971

## CCOP(=S)(NC(C)CC)Oc1cc(C)ccc1[N+](=O)[O-] (stereo unspecified)
[1]
  growth AUC: 0.974
[2]
  growth AUC: 0.947
[3]
  growth AUC: 0.946
[4]
  growth AUC: 1.01
[5]
  growth AUC: 0.865
[6]
  growth AUC: 0.955
[7]
  growth AUC: 0.917
[8]
  growth AUC: 0.965
[9]
  growth AUC: 1.03
[10]
  growth AUC: 0.985

## CS(=O)(=O)c1cc(C(F)(F)F)ccc1C(=O)c1cnoc1C1CC1
[1]
  growth AUC: 1
[2]
  growth AUC: 1.08
[3]
  growth AUC: 1.01
[4]
  growth AUC: 1.02
[5]
  growth AUC: 0.921
[6]
  growth AUC: 1.02
[7]
  growth AUC: 0.994
[8]
  growth AUC: 0.982
[9]
  growth AUC: 1.05
[10]
  growth AUC: 1

## Cc1nnc(-c2ccccc2)c(=O)n1N
[1]
  growth AUC: 0.94
[2]
  growth AUC: 1.05
[3]
  growth AUC: 1
[4]
  growth AUC: 1
[5]
  growth AUC: 0.945
[6]
  growth AUC: 1.02
[7]
  growth AUC: 0.986
[8]
  growth AUC: 1.04
[9]
  growth AUC: 1
[10]
  growth AUC: 0.983

## CC(Oc1ccc(Oc2ccc(Cl)cc2Cl)cc1)C(=O)O (racemic)
[1]
  growth AUC: 0.812
[2]
  growth AUC: 0.991
[3]
  growth AUC: 0.875
[4]
  growth AUC: 0.997
[5]
  growth AUC: 0.851
[6]
  growth AUC: 0.989
[7]
  growth AUC: 0.98
[8]
  growth AUC: 0.903
[9]
  growth AUC: 1.02
[10]
  growth AUC: 0.995

## CN(C)C(=O)Nc1ccc(Cl)cc1
[1]
  growth AUC: 0.948
[2]
  growth AUC: 1.02
[3]
  growth AUC: 0.971
[4]
  growth AUC: 1.01
[5]
  growth AUC: 1.05
[6]
  growth AUC: 0.973
[7]
  growth AUC: 1.02
[8]
  growth AUC: 0.99
[9]
  growth AUC: 0.979
[10]
  growth AUC: 1.03

## CCCCOC(=O)c1ccccc1C(=O)OCCCC
[1]
  growth AUC: 1.05
[2]
  growth AUC: 0.94
[3]
  growth AUC: 1.01
[4]
  growth AUC: 0.998
[5]
  growth AUC: 0.99
[6]
  growth AUC: 1
[7]
  growth AUC: 0.978
[8]
  growth AUC: 0.938
[9]
  growth AUC: 1.02
[10]
  growth AUC: 0.985

## Cc1cc(OC(=O)N(C)C)nn1C(=O)N(C)C
[1]
  growth AUC: 0.959
[2]
  growth AUC: 1.02
[3]
  growth AUC: 0.992
[4]
  growth AUC: 0.968
[5]
  growth AUC: 1.09
[6]
  growth AUC: 1.02
[7]
  growth AUC: 0.979
[8]
  growth AUC: 0.988
[9]
  growth AUC: 1.01
[10]
  growth AUC: 1.02

## O=c1oc2ccccc2c(O)c1C1CCCc2ccccc21 (stereo unspecified)
[1]
  growth AUC: 1.15
[2]
  growth AUC: 0.938
[3]
  growth AUC: 0.916
[4]
  growth AUC: 0.926
[5]
  growth AUC: 1.09
[6]
  growth AUC: 0.796 (active)
[7]
  growth AUC: 0.701 (active)
[8]
  growth AUC: 1.09
[9]
  growth AUC: 1.02
[10]
  growth AUC: 1

## CNC(=O)Oc1ccc(N(C)C)c(C)c1
[1]
  growth AUC: 1.05
[2]
  growth AUC: 0.855
[3]
  growth AUC: 1.01
[4]
  growth AUC: 0.983
[5]
  growth AUC: 1.41
[6]
  growth AUC: 0.994
[7]
  growth AUC: 1
[8]
  growth AUC: 0.979
[9]
  growth AUC: 0.99
[10]
  growth AUC: 0.932
